Data on 28 compounds can be found in PubChem BioAssay (EPA / NIEHS).

Inconclusive results are not listed. Active and inactive are the calls of the source. Rule for the calls: active = hit-call score of the fitted dose curve at least 0.9, where 1 is the maximum; inconclusive = response in the unintended direction; inactive = score below 0.9.

Read-out in one assay: glucuronosyltransferase (UGT1A1), UGT1A1 (gene 54658)
Briefly: CLD_UGT1A1_48hr: CellzDirect (CLD) Gene Expression Assay for glucuronosyltransferase (UGT1A1) at 48 hours (AID 2283709).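 Note: actives increase expression relative to DMSO so potency refers to induction.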 The method in brief:
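Human primary hepatocytes dosed daily for two days (0.2% DMSO vehicle), harvested at 48 h. UGT1A1 mRNA induction measured by quantitative nuclease protection assay with chemiluminescence; gain of signal versus DMSO; cytotoxicity flagged from morphology.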
Take `CCOP(=O)(OCC)Oc1nc(Cl)c(Cl)cc1Cl`: the call was inactive. For `CC(C)Nc1nc(Cl)nc(NC(C)C)n1`, the AC50 (in general, the concentration giving half of the maximal activity seen) is 5.88 µM (active). In the case of `CO/N=C(/C1=NOCCO1)c1ccccc1Oc1ncnc(Oc2ccccc2Cl)c1F`, the outcome was inactive. As for `Nc1c(Cl)c(F)nc(OCC(=O)O)c1Cl`, the outcome was inactive. `CCCN(CC)CC1COC2(CCC(C(C)(C)C)CC2)O1` (stereo not drawn): the compound was called inactive. For `CS(=O)(=O)c1cc(C(F)(F)F)ccc1C(=O)c1cnoc1C1CC1`, the outcome was inactive.

In the case of `COC(=O)NC(=S)Nc1ccccc1NC(=S)NC(=O)OC`, the result was inactive. Take `N#CN=C1SCCN1Cc1ccc(Cl)nc1`: the outcome was inactive.

Consider `CC(C)C1(C)N=C(c2ncccc2C(=O)O)NC1=O` (stereo not drawn), for which the outcome was inactive. For the compound `CCCCC(O)(Cn1cncn1)c1ccc(Cl)cc1Cl` (stereo not drawn), the compound was called inactive.

Consider `Clc1cccc(C(Cl)(Cl)Cl)n1`, for which the result was inactive. Take `CCCC(=NOCC)C1=C(O)CC(CC(C)SCC)CC1=O` (stereo not drawn): the call was inactive. `CNC(=O)N(C)c1nnc(C(C)(C)C)s1`: the compound was classed as inactive. `COCC(C)N(C(=O)CCl)c1c(C)csc1C` (stereo not drawn): the call was inactive. Regarding `COP(=S)(OC)SCn1nnc2ccccc2c1=O`, the AC50 is 6.38 µM (active). As for `OC(c1ccc(Cl)cc1)(c1ccc(Cl)cc1)C(Cl)(Cl)Cl`, the compound was called inactive. On the same count and under the same terms, to `CS(=O)(=O)c1ccc(C(=O)C2C(=O)CCCC2=O)c([N+](=O)[O-])c1` belongs “inactive”.

Read-out in the next assay: sulfotransferase (SULT2A), SULT2A1 (gene 6822)
Put plainly: CLD_SULT2A_48hr: CellzDirect (CLD) Gene Expression Assay for sulfotransferase (SULT2A) at 48 hours (AID 2283710).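 Note: hits raise SULT2A1 transcript above the 0.2% DMSO vehicle baseline.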 An outline of the steps: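 Primary human hepatocytes (two donor preparations) dosed daily for two days with chemicals at multiple concentrations, vehicle 0.2% DMSO; SULT2A1 mRNA induction at 48 h by quantitative nuclease protection assay, chemiluminescent read-out, fitted for gain of signal versus DMSO.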
For the compound `CCOP(=O)(OCC)Oc1nc(Cl)c(Cl)cc1Cl`, the compound was called inactive. In the case of `COC(=O)NS(=O)(=O)c1ccc(N)cc1`, the compound was classed as inactive. For `O=P(O)(O)CCCl`, the outcome was inactive. Regarding `CO/N=C(/C1=NOCCO1)c1ccccc1Oc1ncnc(Oc2ccccc2Cl)c1F`, the compound was classed as inactive. For `CC(C)=CC1C(C(=O)OCc2coc(Cc3ccccc3)c2)C1(C)C` (stereo not drawn), the outcome was inactive.

On to `O=c1n(Cl)c(=O)n(Cl)c(=O)n1Cl`, for which the call was inactive. `CS(=O)(=O)c1cc(C(F)(F)F)ccc1C(=O)c1cnoc1C1CC1`: the compound was classed as inactive. On to `N#CN=C1SCCN1Cc1ccc(Cl)nc1`, for which the result was inactive.

On to `C=C(C)CN(CC)c1c([N+](=O)[O-])cc(C(F)(F)F)cc1[N+](=O)[O-]`, for which the compound was classed as inactive. In the case of `CCN(CC)C(=O)C(C)Oc1cccc2ccccc12` (stereo not drawn), the AC50 is 33 µM (active). Regarding `COP(=S)(OC)SCn1nnc2ccccc2c1=O`, the outcome was inactive.

Read-out in the next assay: HMG-CoA synthase (HMGCS2), HMGCS2 (gene 3158)
Briefly: CLD_HMGCS2_48hr: CellzDirect (CLD) Gene Expression Assay for HMG-CoA synthase (HMGCS2) at 48 hours (AID 2283711). An outline of the steps:
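Primary human hepatocytes from two donors dosed daily for two days, 0.2% DMSO vehicle. HMGCS2 mRNA measured 48 h after dosing by quantitative nuclease protection assay with chemiluminescent read-out; induction fitted relative to DMSO, cytotoxicity flagged by microscopy.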
As for `CCOP(=O)(OCC)Oc1nc(Cl)c(Cl)cc1Cl`, the outcome was inactive.

Regarding `COC(=O)NS(=O)(=O)c1ccc(N)cc1`, the outcome was inactive. `O=P(O)(O)CCCl`: the AC50 was 0.000456 µM (active).

Turning to `Nc1c(Cl)c(F)nc(OCC(=O)O)c1Cl`, the compound was called inactive.

On to `CCCN(CC)CC1COC2(CCC(C(C)(C)C)CC2)O1` (stereo not drawn), for which the result was inactive.

`CS(=O)(=O)c1cc(C(F)(F)F)ccc1C(=O)c1cnoc1C1CC1`: the call was inactive.

With `COC(=O)NC(=S)Nc1ccccc1NC(=S)NC(=O)OC`, the compound was called inactive. `O=C(O)c1c(Cl)ccc2cc(Cl)cnc12`: the compound was classed as inactive. Regarding `Cc1c(COC(=O)[C@@H]2[C@H](/C=C(\Cl)C(F)(F)F)C2(C)C)cccc1-c1ccccc1`, the result was inactive. Regarding `CCCC(=NOCC)C1=C(O)CC(CC(C)SCC)CC1=O` (stereo not drawn), the call was inactive. Same read-out and setting: to `CNC(=O)N(C)c1nnc(C(C)(C)C)s1` belongs “inactive”. Regarding `CC(C)N1C(=O)c2ccccc2NS1(=O)=O`, the result was inactive.

Take `COc1ccc(-c2ccccc2)cc1NNC(=O)OC(C)C`: the result was inactive. The same measure, in the same setting: the result for `COc1cc(OC)nc(NC(=O)NS(=O)(=O)c2ncccc2OCC(F)(F)F)n1` reads “inactive”; that for `CS(=O)(=O)c1ccc(C(=O)C2C(=O)CCCC2=O)c([N+](=O)[O-])c1`, “inactive”.
